Test results reported in article PMC12136788.
Substitutions are numbered along the chain they refer to. Whole data set: some 24,000 sequences, median “enrichment r” near 0.99, cut for the highest 2% near 3.7. Many of the other results were omitted from the sample, so the highest values are more common in it than they were.

B1: 33187691_33187811_5116_3pUTR_ENSG00000170275_ENST00000320954|human|control|control (ssRNA)
RNA: GGGAGUUCUACAGUCCGACGAUCGCCUGCAGAACCAAACAGCAACCACUGAGCUCCAUGCUGAUGGGUCAAAGGACAAGCAAGGCAUCUUAGAGCAGGCCUGGAAGCUCCCACAAAGCUUACAAAUGUGUUUGUUUUUUCGAACAACAGAGGAUUGAGCAUCA
B2: chr6:38652254:38652255:-_ENSG00000124767_ENST00000373365|hu_hu|hu_hu_hu_mus_False|18_18 (ssRNA)
RNA: GGGAGUUCUACAGUCCGACGAUCCGAGAACUUCAUAGCAGGGAAGUCAAGCUUCUGCAGGAGGGUCAGUCCAAGAACCCUCGUAUAAAAAUCCAGGGACUUCUUAGGAUCCUUAAUUCGUAGCAUGGUUUGCUGCAGUAGAAACAACAGAGGAUUGAGCAUCA
B3: chr2:43450610:43450611:-_ENSG00000152518_ENST00000282388|hu_hu|motif|central (ssRNA)
RNA: GGGAGUUCUACAGUCCGACGAUCAGUUAAAUAGUUUUCAUAUUGAGUUGUGGUGCAGUGGUGCGAAUCAACUCAAAACAGCGGAAAAUUCAGCAGUUAUUCUCCAACAAUUACAAAGUAAGCUCUGCGCAAGGCUUCCAGAGGCAACAGAGGAUUGAGCAUCA
B4: chr17:36096658:36096659:-_ENSMUSG00000038762_ENSMUST00000043757|mus_mus|FALSE|FALSE (ssRNA)
RNA: GGGAGUUCUACAGUCCGACGAUCCUGCUUCUCGUACUGCUUUAGCAGCUCUUUCUGCUUCUGCUGGUACAUCUUCUUGAAGGUCAUGUAAUUGCCCCUGUAGUAAUGGAGCCGCUGGGUGUCCAGGUGGAUGAUAUCAGUGCACAACAGAGGAUUGAGCAUCA
B5: chrX:71549400:71549401:+_ENSMUSG00000019087_ENSMUST00000019231|mus_hu|mus_mus_mus_hu_False|28_98 (ssRNA)
RNA: GGGAGUUCUACAGUCCGACGAUCGCAGUAGGAAGAGCAAACCUUUCCAGUCCAGUGCGCUGCAGGGUGGGAAAGCAACAACACGGACACCGUCCCACCCUCAACCCUCUCAGGUGUACAGGGUCACACAAUCUGGGUCAAAGACAACAGAGGAUUGAGCAUCA
B6: chr17:65337090:65337091:-_ENSG00000197170_ENST00000584008|hu_hu|FALSE|FALSE (ssRNA)
RNA: GGGAGUUCUACAGUCCGACGAUCACCAGUCAUUUAAUAAAUUAUUUGGAUCCUUGGGUCUCUGGAAGUUGAUAAUUCCUGCUAAUCUGUCUACUUUAGCAAAGAUGGUCUUGUUAACUACUAGAUUUGAGAGAAAGGCUUCGGCAACAGAGGAUUGAGCAUCA
B7: chr13:100193180:100193181:-_ENSMUSG00000052727_ENSMUST00000064762|mus_mus|FALSE|FALSE (ssRNA)
RNA: GGGAGUUCUACAGUCCGACGAUCAUAAUAUAAAGGCUAAAUAAAUUUAAGUUGGAAAACUGGAAGAUAACUCCAUCUUCUAUGAAAGAAAAGUCAACCAGAGGUCUGGAUUUGGCAAGAAGGCUAGAAAUUGUUUCUCUUCACCAACAGAGGAUUGAGCAUCA
B8: chr1:182797045:182797046:+_ENSMUSG00000038806_ENSMUST00000038091|mus_hu|FALSE|FALSE (ssRNA)
RNA: GGGAGUUCUACAGUCCGACGAUCAGACUCAAGCUAAAUAGAAGAAAGAAAAUAACAGAAAUUAAUUAUAUAAACAAUUGAGAAAAAUAAAACCAAAGGUUGGUUCUUUAAAAGUUAUAUCGUCGGCCAGGCACGGUGGCUCACCAACAGAGGAUUGAGCAUCA
B9: chr13:100193180:100193181:-_ENSMUSG00000052727_ENSMUST00000064762|mus_mus|motif|central (ssRNA)
RNA: B7 RNA with U80G, A81G
B10: chr4:11091628:11091629:+_ENSMUSG00000028211_ENSMUST00000029865|mus_mus|motif|central (ssRNA)
RNA: GGGAGUUCUACAGUCCGACGAUCUUCUUUCUCACUGAAUUCUGGUUCUUGGCUGGAAGAAGUAGUGACUUCGCCGGCAAACAUUUUAUUCAGUCUCUGAAACAUUGUUAAGGCAAGAUUGAGAUUUUGGCUAGAUAUCUUUAUCAACAGAGGAUUGAGCAUCA
B11: 134340332_134340452_1702_CDS_ENSG00000130723_ENST00000357304|human|control|control (ssRNA)
RNA: GGGAGUUCUACAGUCCGACGAUCAGGGCCGUUUUCCUGGGGAGAUGCCUUCUCAGCACUUGGAGACCAGGGCACUUCCUUCUCUGCCUGCUUCCGGGCCUCACCUGCCUUUCGUGCCUGCUUACACUUCUGGUCCAGCUGCUUCAACAGAGGAUUGAGCAUCA
B12: 79156280_79159801_5654_CDS_ENSMUSG00000039414_ENSMUST00000097281|mouse|control|control (ssRNA)
RNA: GGGAGUUCUACAGUCCGACGAUCACUGCUGGCAGACCACAGGAAGAGCGCAAUGGCUGUGAGUGUGCUCACUUCGUCAGGUGCGGGCAUACAGUCAUCUGGUUGAGAAUAUUCCAGGAUGCAGGCAAGGGUGCUCCGGAUUAGCAACAGAGGAUUGAGCAUCA
B13: chr10:40656395:40656396:+_ENSMUSG00000019831_ENSMUST00000105509|mus_mus|FALSE|FALSE (ssRNA)
RNA: GGGAGUUCUACAGUCCGACGAUCUUGUGAUGGAGGAGAUGGAGGCAUUAAUGGAGCAUGGGGACCCGGGGCAGUAGAUGGUGCUGGAUGGAGCCCAGAGGGAGGAUGAGCAAGAGCUGCAACUGCGACAGGAGAUGAUGGCCGCAACAGAGGAUUGAGCAUCA
B14: chr4:144460044:144460045:+_ENSG00000153147_ENST00000283131|hu_mus|hu_hu_hu_mus_False|8_68 (ssRNA)
RNA: GGGAGUUCUACAGUCCGACGAUCACGGUCCAUAGCCUGAAGAUCAACUUGCGGAUUCCAAUCUGAGUCAUACAAAAUGACUACAUCAGCAGUUGCAAGAUUGAUGCCCAGACCACCAGCACGUGUGCUUAACAUGAAUACAAACAACAGAGGAUUGAGCAUCA
B15: chr22:19452774:19452775:-_ENSG00000070010_ENST00000399523|hu_hu|hu_hu_hu_mus_False|58_88 (ssRNA)
RNA: GGGAGUUCUACAGUCCGACGAUCCUUCUCAUUGUAGUUGAUAGCAAUCACAUCCCCAGUCGUCAGACAGGCGAAGUUCCUAAGUGCAUUUUCUAAUACCGCUUUAGGGUUGGUAAUAUCCAGGAAGUCUGGGCUCUGAGGCUGCAACAGAGGAUUGAGCAUCA
B16: 91655523_91655643_1000_CDS_ENSMUSG00000022961_ENSMUST00000114036|mouse|control|control (ssRNA)
RNA: GGGAGUUCUACAGUCCGACGAUCCUCCGAUGGUGCUUCUACAGGCUGCUCUGGCAAUCUUUGCACGUCAGUUGUAGAUGACUCUGGAAAAUCCAUUGUUGAUGGGCUUGGUUCAGGGUGCACCUCAGUAGGUGUCUCUGACACCAACAGAGGAUUGAGCAUCA
B17: chr16:2011185:2011186:+_ENSG00000140990_ENST00000268668|hu_hu|motif|central (ssRNA)
RNA: GGGAGUUCUACAGUCCGACGAUCCACGCGGCGGUACUGCCGGUGGUAGUAGUAAUACCUGUUCUUUGCGUGCUGCCGCUCGGUAAAUUCUCUCACGAGGGUCACGGGUCGGUCCACGAUGAGGUCGAACGCUUUCAUCAUGUACAACAGAGGAUUGAGCAUCA
B18: chr10:75542919:75542920:+_ENSG00000172586_ENST00000372833|hu_mus|FALSE|FALSE (ssRNA)
RNA: GGGAGUUCUACAGUCCGACGAUCUGAGAGUUCAUUGAAAAUAUUUCUCCAUUUUCAGAUGAGAUGAGAUUUGUUGGGAAAUCUCUGUAACAACUUGGUCAUCUUGUGGGGAGAUAAACUCUCGGACUGUCCCAGAGACUCCUGCAACAGAGGAUUGAGCAUCA
B19: chr15:85967975:85967976:+_ENSMUSG00000035900_ENSMUST00000088931|mus_mus|FALSE|FALSE (ssRNA)
RNA: GGGAGUUCUACAGUCCGACGAUCACAGAGCAUUUUAGGUUUAUUAAAUAAAAAUUAUAAUUUAUACAAGACUUUGUAUCUAAACAAGGUUUUCUUUUUUUAAAAAAAAAAGUGACAGAGGAUUUUUUUUCCUAUCAGUUCUUUCAACAGAGGAUUGAGCAUCA
B20: chr15:85967975:85967976:+_ENSMUSG00000035900_ENSMUST00000088931|mus_mus|motif|central (ssRNA)
RNA: B19 RNA with U80G, A81G
B21: chr5:162868235:162868236:+_ENSG00000113328_ENST00000340828|hu_hu|motif|central (ssRNA)
RNA: GGGAGUUCUACAGUCCGACGAUCCCAACACACCUUCUCCAAUACAAUCUUUUCCAUUCUCAUCAAGUCUGAAACCGUAAACCGGUAUUGACUUAUUCGGAUCAAGUCAGUUGCCAAUGGGACAUUCCUUUCCUCUUCUAUUGACAACAGAGGAUUGAGCAUCA
B22: chr9:14812383:14812384:-_ENSMUSG00000031934_ENSMUST00000164273|mus_mus|mus_mus_mus_hu_True|28_108 (ssRNA)
RNA: GGGAGUUCUACAGUCCGACGAUCAUAGCUCAAGUAGAUACACGCUAACAGUAUAAUGAUGAGUGUCAGCAGGCGGCAGCUAAUGUACUUGAUGAUUAAAUUAUUAGAGUUCUUUUUUGUCUUCAAGUACUGCUCCACAAUUGGCAACAGAGGAUUGAGCAUCA

target: T1, UNK ZnF1-3 (human, UniProt Q9C0B0 31-174); assay: nsRBNS (natural sequence RNA bind-n-seq); RBNS binding buffer (assumed for nsRBNS): 25 mM Tris pH 7.5, 150 mM KCl, 3 mM MgCl2, 0.01% Triton X-100, 500 ug/ml BSA, 20 U/ml SUPERase-In, 4 C; UNK is unkempt and MSI1 is Musashi-1; names of the RNAs are library labels; protein concentration not given here; high values mean tight binding
T1 sequence: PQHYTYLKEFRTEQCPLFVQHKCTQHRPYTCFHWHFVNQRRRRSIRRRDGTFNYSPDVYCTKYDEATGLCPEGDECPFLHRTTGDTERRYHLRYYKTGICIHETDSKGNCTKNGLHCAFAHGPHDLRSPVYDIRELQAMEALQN

| Binder | binding signal [enrichment R] |
| --- | --- |
| B1 | 1.65 |
| B2 | 0.56 |
| B3 | 1.75 |
| B4 | 0.639 |
| B5 | 0.931 |
| B6 | 1.44 |
| B7 | 3.86 |
| B8 | 14.2 |
| B9 | 6.8 |
| B10 | 0.789 |
| B11 | 0.675 |
| B12 | 1.35 |
| B13 | 3.38 |
| B14 | 0.925 |
| B15 | 0.785 |
| B16 | 0.484 |
| B17 | 0.392 |
| B18 | 0.344 |
| B19 | 4.57 |
| B20 | 7.03 |
| B21 | 0.785 |
| B22 | 1.06 |
